# Measured values: PubChem BioAssay AID651815 (National Center for Advancing Translational Sciences (NCATS), 2012)
# Screen size: about 2,100 compounds; about 1,100 (52%) were called active. Another 29% or so got no clear call; they are omitted. Calls come from the whole dose curve; as a rule, active = well fitted inhibition curve with a large enough effect; inconclusive = small, poorly fitted or top-dose-only effect; inactive = no such curve, though single readings can be large or run the other way. So high a share suggests a set chosen from earlier hits. This is one part of the list.
# Target: DNA dC->dU-editing enzyme APOBEC-3F (Homo sapiens) (UniProt Q8IUX4)
# Experiment: qHTS for inhibitors of Vif-A3F interactions: Cherry picks counterscreen; note: nearly all actives have a fitted effect of over 65% in size
# Details: HeLa A3F-eYFP/Vif cells, eYFP fluorescence, 24 h; series mostly up to 46.1 µM
# Method in brief: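 HeLa cells stably expressing A3F-eYFP and Vif, cultured overnight, then treated 24 h at 37 degrees C with compounds at several concentrations; yellow fluorescence (488 nm Ex/500-530 nm Em) imaged on Acumen; MG132 positive control.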
# Potency is the fitted concentration of half-maximal effect.
# Chain of DNA dC->dU-editing enzyme APOBEC-3F (Homo sapiens) (Q8IUX4 whole entry, looked up): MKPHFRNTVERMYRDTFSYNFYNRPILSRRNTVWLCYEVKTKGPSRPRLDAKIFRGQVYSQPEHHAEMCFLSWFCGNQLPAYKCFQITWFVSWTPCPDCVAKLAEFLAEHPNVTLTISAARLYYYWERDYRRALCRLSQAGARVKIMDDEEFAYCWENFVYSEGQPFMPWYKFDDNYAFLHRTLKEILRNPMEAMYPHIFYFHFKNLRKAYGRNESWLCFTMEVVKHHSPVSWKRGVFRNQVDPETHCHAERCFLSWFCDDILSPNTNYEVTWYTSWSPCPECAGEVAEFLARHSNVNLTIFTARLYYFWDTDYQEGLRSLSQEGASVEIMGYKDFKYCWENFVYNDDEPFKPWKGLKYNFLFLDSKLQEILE
row,SMILES,Potency
1,Cc1ccc(C)c2nc3sc(C(=O)N4CCOCC4)c(N)c3cc12,15.8 µM (active)
2,OCCCn1c(C2CCCN2c2nc(-c3ccc(Cl)cc3)cs2)nc2cc(Cl)c(Cl)cc21 (stereo not drawn),inactive
3,C/C(=N\NC(=O)c1cc(C)nc2ccccc12)c1ccncc1,inactive
4,O=C(NCc1cccs1)C1CCN(c2ccc(S(=O)(=O)N3CCOCC3)cc2Cl)CC1,2.8 µM (active)
5,Cc1ccc2c(/C=C/c3c[nH]c4ccccc34)ccnc2c1C,8.2 µM (active)
6,Cc1ccc(Nc2nc(Cl)c(C=O)s2)cc1Cl,18.4 µM (active)
7,Cc1cc(C)cc(C(=O)N2CC(=O)Nc3ccccc32)c1,0.994 µM (active)
8,COc1ccc(-c2cnc3c(NC=O)cc(-c4ccoc4)cn23)cc1OC,11.2 µM (active)
9,CCc1ccc(-c2cc(C(F)(F)F)n3nc(C(=O)Nc4cnn(Cc5ccc(C)cc5)c4)cc3n2)s1,16.4 µM (active)
10,Fc1cccc(F)c1/C=N/NC(=S)Nc1cccnc1,inactive
11,N#C/C(=C\c1cccc(O)c1)c1nc2ccccc2o1,7.9 µM (active)
12,COc1ccc(CN2C(=O)C(C)Nc3ncnc(N4CCc5ccccc5C4)c32)cc1 (stereo not drawn),2.8 µM (active)
13,C=CCN=c1scc(-c2ccc(F)cc2)n1/N=C/c1ccccn1,inactive
14,CC(=Nc1ccccc1)C1=C(O)C(Cc2ccccc2)NC1=O (stereo not drawn),0.314 µM (active)
15,CC(=O)N/N=C/c1cc(C(C)C)cc(/C=N/NC(C)=O)c1O,inactive
16,CN1/C(=C/C=C(/C#N)C(N)=O)C(C)(C)c2ccccc21,7.04 µM (active)
17,CCn1ncc(/C=N\NC(=O)c2csc3ccccc23)c1C,2.5 µM (active)
18,COc1cccc(C2=CC(c3cccs3)n3nnnc3N2)c1 (stereo not drawn),5.59 µM (active)
19,CCSc1nccc(-c2nn(-c3ccc(C)cc3)ccc2=O)n1,7.04 µM (active)
20,CCOc1ccc(CNC(=O)c2ccccc2NC(=O)c2nsc3ccccc23)cc1,16.4 µM (active)
21,N#Cc1c(C(F)(F)F)cc(-c2cccs2)nc1SCC(=O)Nc1ccc(Cl)cc1,7.31 µM (active)
22,O=[N+]([O-])c1ccc(N=Nc2ccc(O)c3ccccc23)cc1,inactive
23,COc1ccc(-c2cc3ccccc3oc2=O)cc1NC(=S)NC(=O)c1ccc2c(c1)OCCO2,6.51 µM (active)
24,Cc1nnc(SCC(=O)NCc2ccccc2F)c2nn(-c3ccc(Cl)cc3)c(C)c12,14.6 µM (active)

row,SMILES,Potency
1,Cc1cc(C)nc(NC(=S)Nc2cccc(Cl)c2Cl)c1,inactive
2,C[n+]1cc(C(=O)N2CCCCC2)ccc1/C=C/c1c[nH]c2ccccc12,11.2 µM (active)
3,NC(=O)c1ccc(NC(=O)C#Cc2ccccc2)cc1,inactive
4,O=C(CSc1nc2ccccc2s1)c1cc2ccccc2o1,inactive
5,COc1ccccc1N1C(=O)c2cccc3c(C(=O)O)ccc(c23)C1=O,inactive
6,CC(=O)Nc1ccc2c(c1)Cc1ccc(Cl)cc1-2,inactive
7,N#CC1=C(N)Oc2cc(N)ccc2C1c1ccccc1F (stereo not drawn),4.98 µM (active)
8,CC(=O)Nc1ccc(C2=CC(=O)C[C@H](c3ccc(Cl)cc3)C2)cc1,20.6 µM (active)
9,Cc1cc(C)cc(NC(=O)Cn2c(=O)oc3cc(S(=O)(=O)N4CCC(C)CC4)ccc32)c1,12.5 µM (active)
10,O=C(O)Cc1sc(NC2CCCCC2)nc1-c1ccc(Cl)cc1,inactive
11,CCOC(=O)Nc1cc2c(c(N)n1)N=C(c1ccccc1)CN2,0.116 µM (active)
12,CCCN(C(=O)CSc1n[nH]c(-c2ccc(OC)cc2)n1)c1c(N)n(Cc2ccccc2)c(=O)[nH]c1=O,inactive
13,CCCCNc1c(-c2ccc(SC3CCCCC3)cc2)nc2cnccn12,4.44 µM (active)
14,CN1CCC(OC(=O)c2cc3cc(Cl)cc(Cl)c3oc2=O)CC1,inactive
15,CCCCn1c(N)c(N(CC(C)C)C(=O)Cc2ccc(S(=O)(=O)N3CCOCC3)s2)c(=O)[nH]c1=O,16.4 µM (active)
16,O=C(N/N=C/C=C/c1ccco1)c1ccncc1,inactive
17,Cc1cc(C)cc(NC(=O)Cn2cc(C(=O)C3CCCCC3)c3ccccc32)c1,16.4 µM (active)
18,Cc1ccc(S(=O)(=O)CCSc2nc(C)cc(C(F)(F)F)c2C#N)cc1,12.5 µM (active)
19,Cc1ccc(S(=O)(=O)c2cc3ccccc3oc2=Nc2ccc3c(c2)OCO3)cc1,inactive
20,CN(/N=C/c1ccc(N(C)C)cc1)C1=NS(=O)(=O)c2ccccc21,11.2 µM (active)
21,CCN1CCc2c(sc(NC(=O)c3ccc(S(=O)(=O)N(CC)c4ccccc4)cc3)c2C(N)=O)C1,12.5 µM (active)
22,CN1/C(=C\C=C(/C#N)C(=O)Nc2ccc(Cl)cc2)C(C)(C)c2ccccc21,5.59 µM (active)
23,O=C(c1cc(-c2ccncc2)nc2ccccc12)N1CCN(c2ccccn2)CC1,6.27 µM (active)
24,Cc1ccc(O)c(NC(=O)c2cc(-c3ccccc3O)no2)c1,20.6 µM (active)

row,SMILES,Potency
1,Cc1[nH]c2ccccc2c1/C=C/c1ccnc2ccccc12,3.26 µM (active)
2,O=c1oc2c3c4c(cc2c(C(F)(F)F)c1CCN1CCOCC1)CCCN4CCC3,3.66 µM (active)
3,O=C(Cc1ccccc1)N/N=C/c1ccc(-c2ccc([N+](=O)[O-])cc2)o1,15.8 µM (active)
4,COc1cccc(C(=O)Nc2ncc3c(n2)CC(c2ccc(OC)cc2OC)CC3=O)c1 (stereo not drawn),11.2 µM (active)
5,CN(C)c1ccc(/C=C/C(=O)c2c(O)c3ccccc3oc2=O)cc1,4.11 µM (active)
6,O=C(NCc1ccccc1Cl)c1cccc2c1C(=O)c1ccc(-c3ccc(OC(F)(F)F)cc3)cc1S2(=O)=O,16.4 µM (active)
7,C=CCn1c(SCc2c(C)noc2C)nc2cc(C(=O)O)ccc2c1=O,17.7 µM (active)
8,Nc1c(C(=O)c2ccccc2)sc2nsc(SCCN3CCCC3)c12,14 µM (active)
9,Cc1ccc(C(=O)CSc2nc(-c3ccccc3)ccc2C#N)cc1,16.4 µM (active)
10,O=C(Nc1cc(=O)[nH]c(=O)[nH]1)c1cc(Cl)ccc1Cl,8.86 µM (active)
11,Cc1cc(OCC(=O)Nc2nnc(C3CC3)s2)ccc1Cl,inactive
12,O=C(NC(=S)N1CCN(c2ccccn2)CC1)c1ccccc1,inactive
13,N#C/C(N=Nc1ccccc1O)=N\Nc1ccccc1O,5.17 µM (active)
14,COc1ccccc1CNC(=O)c1ccc(Nc2nc3ccccc3n3nnnc23)cc1,23.1 µM (active)
15,Cc1noc(C)c1COc1ccc(C(=O)NNC(=O)c2ccccc2F)cc1,9.94 µM (active)
16,CCOc1cc(C)nc(NCc2ccccc2)n1,inactive
17,Cc1[nH]c2ccccc2c1/C=C/C(=O)c1ccccc1,23.1 µM (active)
18,O=C(COC(=O)C12CC3CC(CC(Cl)(C3)C1)C2)N1CCCCC1,inactive
19,O=C(Cc1n[nH]c(=O)c2ccccc12)OCC(=O)c1ccc2c(c1)OCCO2,2.8 µM (active)
20,Cc1ccnc(N/C=C(\C#N)c2nc(-c3cccc(Br)c3)cs2)c1,15.8 µM (active)
21,CCOC(=O)c1[nH]c(C)c(C(=O)Nc2ccccc2F)c1C,3.14 µM (active)
22,COc1cc(CCC(=O)Nc2nnc(C)s2)cc(OC)c1OC,4.44 µM (active)
23,O=C(O)c1ccc(NS(=O)(=O)c2cccc(C(=O)Nc3ccccc3[N+](=O)[O-])c2)cc1,inactive
24,O=C(O)CCCN1C(=O)/C(=C\C(Cl)=C\c2ccccc2)SC1=S,7.04 µM (active)

row,SMILES,Potency
1,O=C(CN1c2cccc3cccc(c23)S1(=O)=O)Nc1ccc(S(=O)(=O)N2CCOCC2)cc1,inactive
2,Cc1nonc1NC(=O)CSc1nc2c(C)cccc2cc1C#N,16.4 µM (active)
3,COc1ccc(-n2c(O)c(/C=N/NS(=O)(=O)c3ccc(C)cc3)c3ccccc3c2=O)cc1OC,18.4 µM (active)
4,Cc1cccc2cc3c(N)c(C(=O)N4CCc5ccccc54)sc3nc12,6.51 µM (active)
5,CCN(CC)c1ccc(/C=C/c2ccnc3ccccc23)cc1,23.1 µM (active)
6,CC(CC(=O)Nc1ccc2c(c1)c(=O)n(C)n2-c1ccccc1F)c1ccccc1 (stereo not drawn),12.5 µM (active)
7,CCOc1ccc(NC(=O)Cn2c(=O)n(Cc3ccc(C(=O)NCc4ccc(C)cc4)cc3)c(=O)c3ccccc32)cc1,14.6 µM (active)
8,CC1CCN(c2ccc3c(c2)S(=O)(=O)c2cccc(C(=O)NCc4cccc(F)c4)c2C3=O)CC1,14 µM (active)
9,Cc1ccc2c(c1)C=CC(C#N)N2C(=O)c1ccccc1 (stereo not drawn),4.98 µM (active)
10,CCc1ccc2nc(SCC(=O)Nc3ccccc3N3CCOCC3)c(C#N)cc2c1,2.59 µM (active)
11,CCOC(=O)c1cc2n(c1/N=C/N(C)C)-c1ccccc1C2=O,18.4 µM (active)
12,CCC1CCCCN1CCCNC(=O)c1ccc2c(c1)N(Cc1ccccc1F)C(=O)c1ccccc1S2(=O)=O (stereo not drawn),4.11 µM (active)
13,C1=Cc2ccccc2/C1=C\c1cc2c3c(c1)CCCN3CCC2,16.4 µM (active)
14,COc1ccc(OC)c(/C=C/c2nc3ccccc3[nH]c2=O)c1,5.8 µM (active)
15,CN(C)c1ccc(/C=C/c2ccnc3c(Cl)ccc(Cl)c23)cc1,5.17 µM (active)
16,Cc1ccc2[nH]c3c(c2c1)CN(C(=O)CN1CC(C)OC(C)C1)CC3 (stereo not drawn),inactive
17,COc1ccc(N=Cc2sc(O)c3ccccc23)cc1,15.8 µM (active)
18,COc1cc(C(=O)c2ccc3c(c2)OCO3)cc(OC)c1OC,7.04 µM (active)
19,COc1ccc(OC)c(CNc2nc3ccc(C)cc3n3nnnc23)c1,8.2 µM (active)
20,COc1cc(Nc2nc3ccccc3n3nnnc23)cc(OC)c1OC,13 µM (active)
21,CCn1c(SCC(=O)N/N=C/c2ccc(C)s2)nc2ccccc21,4.98 µM (active)
